Compound activity (PubChem)
Only some compounds are listed: those with a hit (about 19% of all), similar ones and a draw of the others.
ELG1 repair inh – blocks ELG1-dependent DNA repair in HEK293T cells; Potency, µM (titrated, usually from 46.1 µM), hits mostly inhibitors; 330,000 tested, 2.3% active; HEK293T ELG1-luciferase reporter, luminescence, 16 h; DNA damage induced by 5-fluorouridine; further: nearly all actives have a fitted effect of over 55% in size
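In this reporter screen, reduction of luminescence relative to DMSO vehicle indicated activity. Compounds and 5-fluorouridine were added together to 2,000 cells per well, incubated for 16 hr at 37 °C, then developed with ONE-Glo.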
HT1080-NT tox – kills 2HG-producing HT-1080-NT fibrosarcoma cells; HT-1080-NT fibrosarcoma viability, CellTiter-Glo ATP luminescence, 48 h; Potency, µM (titrated, usually from 46.1 µM), usual class: cytotoxic; 360,000 tested, 1.6% active; AID 686970;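 further: NT is the 2HG producing partner of a matched IDH1 knockdown line; nearly all actives have a fitted effect of over 55% in size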
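Toxicity toward the 2HG-producing NT line was scored as %Activity, normalised to DMSO and no-cell wells, from CellTiter-Glo luminescence after 48 hours' treatment.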
IL1B secr inh – inhibitors of inflammasome signaling (IL-1 beta secretion). THP-1 LPS/ATP IL-1B secretion, AlphaLISA, 16 h; stronger effect = lower value. activity change, % at 57.5 µM. 360,000 tested, 4.7% active. AID 743279; in the data active means activity change below about -50%; inconclusive means mostly about -30% to -49%
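THP-1 cells pretreated 1 hr with compounds (up to 57.5 uM final), then stimulated with LPS (250 ng/mL final) plus ATP (1.25 mM final); secreted IL-1B measured by AlphaLISA after 16 hr, decreased signal indicating inhibition.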
HT1080 IDH1KD tx – HT-1080 IDH1 knockdown cell toxicity (counter line) | 360,000 tested, 2% active | Potency, µM (top dose mostly 46.1 µM), hits mostly cytotoxic | HT-1080 IDH1 knockdown viability, ATP luminescence, 48 h
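CellTiter-Glo luminescence after 48 h compound exposure at 37 degrees C of IDH1-knockdown HT-1080 cells in 5% FBS RPMI. %Activity scaled between DMSO wells and cell-free media wells, with curves fitted and assigned curve classes.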
TDP1 cell noCPT – qHTS for Inhibitors of human tyrosyl-DNA phosphodiesterase 1 (TDP1): qHTS in cells in absence of CPT; DT40 Tdp1-/- hTDP1 cells, no CPT, ATP luminescence, 48 h; Potency, µM (series often up to 46.2 µM), hits mostly inhibitors; 420,000 tested, 15% active; AID 686978, 2013; further: nearly all actives have a fitted effect of over 55% in size
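Cells were dispensed at 400 per well, compounds added by pin tool, plates incubated ≥48 hr at 37 °C, then CellTiter-Glo added for 30 min at room temperature before luminescence reading. Line: DT40 Tdp1-/- complemented with hTDP1; camptothecin omitted.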
TDP1 cell CPT – DT40-hTDP1 cell growth loss with CPT. Potency, µM (top dose mostly 46.2 µM), actives largely listed as inhibitors. 420,000 tested, 12% active. chicken DT40 Tdp1-/-;hTDP1 cells + 20 nM CPT, ATP luminescence, 48 h; further: nearly all actives have a fitted effect of over 55% in size
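Chicken DT40 Tdp1-/- cells complemented with human TDP1, 400 cells/well, exposed to compounds plus 20 nM camptothecin for at least 48 h at 37 C; viability read as ATP content by CellTiter-Glo luminescence.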
Each line names hits and unclear results; the compound was inactive in the other large screens. Unless noted, the call rests on the fitted dose curve; in most records, active means well fitted curve in the direction sought with a large enough effect; inconclusive means small, poorly fitted or top-dose-only effect, or another doubt; inactive means no such curve, though single readings can be large; an effect the other way counts as inactive or inconclusive.

O=C(CNc1ccccc1)c1ccc([N+](=O)[O-])cc1	ELG1 repair inh inconclusive, TDP1 cell noCPT 16.4µM, TDP1 cell CPT 14.6µM
Cc1cc(O)c(CN2CCN(c3ccccc3)CC2)c2oc(=O)cc(C)c12	none (no result: ELG1 repair inh, HT1080-NT tox, IL1B secr inh, HT1080 IDH1KD tx)
COc1ccc([N+](=O)[O-])c(S(=O)(=O)c2ccc(Cl)cc2)n1	HT1080-NT tox 23µM, IL1B secr inh -95, HT1080 IDH1KD tx 8.2µM, TDP1 cell noCPT 0.65µM, TDP1 cell CPT 1µM
COc1ccc(/C=c2\s/c(=C\C(=O)C(C)(C)C)[nH]c2=O)cc1O	ELG1 repair inh inconclusive, IL1B secr inh inconclusive, TDP1 cell noCPT inconclusive, TDP1 cell CPT 15µM
O=C(c1cc(Br)c[nH]1)N1CCSCC1	none
COCCn1c(=O)c(-c2ccc(F)cc2)nc2cnc(N(C)C)nc21	none (no result: ELG1 repair inh, HT1080-NT tox, IL1B secr inh, HT1080 IDH1KD tx)
CCOc1ccc(C(C(=O)NCC2CCCO2)N(Cc2cccc(OC)c2)C(=O)c2snc(C(N)=O)c2N)cc1 (stereo not given)	ELG1 repair inh inconclusive, TDP1 cell noCPT inconclusive
COc1cc2c(c(OCC(=O)NC(C)C)c1)C(=O)O[C@@H](C)CCCC(=O)CCCCC2	ELG1 repair inh inconclusive, IL1B secr inh inconclusive, TDP1 cell noCPT inconclusive, TDP1 cell CPT inconclusive
CCCC(=O)Oc1ccc(-c2nccc(C(OC)OC)n2)cc1	ELG1 repair inh inconclusive
CSc1ccc(CNC(=O)C2CCN(c3nnc(-n4cccc4CNc4ccc(C)cc4)s3)CC2)cc1	TDP1 cell noCPT 16.4µM, TDP1 cell CPT inconclusive (no result: ELG1 repair inh, HT1080-NT tox, IL1B secr inh, HT1080 IDH1KD tx)
CCOC(=O)c1c(-c2ccc(C)cc2)csc1NC(=O)CCN1CCOCC1	TDP1 cell noCPT 23µM, TDP1 cell CPT inconclusive
O=C(c1ccc(N2CCCC2=O)cc1)N1CCN(c2ccccc2F)CC1	none
CCc1cccc(NC(=O)c2cc(S(=O)(=O)N3CCCCC3)ccc2N2CCOCC2)c1	IL1B secr inh inconclusive, TDP1 cell noCPT 16.4µM, TDP1 cell CPT 20.6µM (no result: ELG1 repair inh)
CCN(CC)c1ccc(NC(=O)C2COc3ccc(OC)cc3C2)c(C)c1 (stereo not given)	TDP1 cell noCPT 1.03µM, TDP1 cell CPT 0.581µM (no result: ELG1 repair inh, HT1080-NT tox, IL1B secr inh, HT1080 IDH1KD tx)
Cc1c(/C=C/C(=O)c2cccs2)cnn1C	ELG1 repair inh inconclusive, TDP1 cell noCPT inconclusive, TDP1 cell CPT 16µM
CCSc1nc2sc3c(c2c(=O)n1-c1ccccc1)CCN(C(C)C)C3	TDP1 cell noCPT 21µM, TDP1 cell CPT 10µM
COc1cccc(CNC(=O)Cn2nc(C)c3c(C)n(-c4ccc(C)cc4)nc3c2=O)c1OC	none
CC(C)(C)S(=O)N1Cc2cc(C(=O)N3CCc4ccccc4C3)nc(-c3cccc(-c4ccncc4)c3)c2[C@H]1CCO (stereo not given in full)	TDP1 cell noCPT inconclusive, TDP1 cell CPT inconclusive (no result: ELG1 repair inh)
CN(C)c1cc(O)c(C(=S)Nc2ccccc2)c(N(C)C)c1	TDP1 cell noCPT inconclusive, TDP1 cell CPT 16.4µM
CCCCCC(=O)N1CCCC(c2nc(-c3ccc(OC)cc3)no2)C1 (stereo not given)	ELG1 repair inh inconclusive, IL1B secr inh inconclusive, TDP1 cell noCPT 23.1µM, TDP1 cell CPT inconclusive
Cc1cc(C(=O)CN2C(=O)NC(c3ccccc3)(c3ccccc3)C2=O)c(C)n1Cc1ccco1	TDP1 cell noCPT 23µM, TDP1 cell CPT inconclusive
CCOc1ccc(-c2nnc(SCC(=O)c3ccccc3)n2-c2ccccc2)cc1	TDP1 cell noCPT 6.5µM, TDP1 cell CPT inconclusive (no result: ELG1 repair inh, HT1080-NT tox, IL1B secr inh, HT1080 IDH1KD tx)
